# High-throughput results deposited in PubChem by several laboratories.
# MITF TRPM1 inh = inhibitors of MITF-dependent TRPM1 promoter reporter, primary screen, cell-based, SK-MEL-5, single point, luciferase; SK-MEL-5 TRPM1 promoter luciferase, 24 h; inhibition, % at 12.5 µM; hit rate 0.83% among 330,000; AID 488899, 2010;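 active = mean inhibition across replicates of 60% or more, whatever share of single replicates reaches that level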
# Shn3 inh set2 = reduction of Shn3 3'UTR firefly luciferase signal, primary screen, Schnurri-3 inhibitor project, cell-based, Clone20 osteoblasts, set 2; Clone20 osteoblast Shn3 3'UTR firefly luciferase, 24 h; inhibition, % at 12.5 µM; hit rate 0.52% among 360,000;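 active = mean inhibition of at least 75% with every replicate also reaching 75%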;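 also: 0% = median of neutral control wells and 100% = pilot-screen positive control compound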
# Gli-Sufu block = Gli-Sufu pathway antagonists, primary screen, luciferase luminescence, Sufu-KO-LIGHT cells, uHTS | hit rate 0.74% among 340,000 | Sufu-KO-LIGHT fibroblasts, Gli luciferase reporter luminescence | inhibition, % at 5 µM;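 active = inhibition above about 55%, limit read from the data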;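 also: 0% = DMSO-treated cells and 100% = wells with medium but no cells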
# LMP1 NFkB inh = EBV LMP1-driven NF-kappaB luciferase reporter inhibitors, primary screen, cell-based, luminescence, single point; inhibition, % at 12.5 µM; hit rate 0.69% among 350,000; LMP1-induced NF-kappaB luciferase reporter cells; in the data active = inhibition above about 41%;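 also: 0% = neutral control wells and 100% = reference inhibitor control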
# Jurkat NFkB inh = inhibitors of induced NF-kB luciferase reporter, primary screen, TCR NF-kB activation inhibitor project, cell-based, luminescence, uHTS | hit rate 0.53% among 330,000 | inhibition, % at 4 µM | Jurkat, PMA/ionomycin-induced NF-kB luciferase reporter; in the data active = inhibition above about 50%
# 697 NFkB inh = inhibitors of PMA/ionomycin-induced NF-kB reporter, 697 cells, primary screen, B-cell NF-kB inhibitor project, cell-based, luminescence, uHTS; hit rate 0.33% among 330,000; 697 B-cell NF-kB luciferase reporter, 16 h; inhibition, % at 4 µM; in the data active = inhibition above about 35%
# Gli-Sufu confirm = Gli-SUFU pathway antagonists, confirmation, single concentration, luciferase luminescence, Sufu-KO-LIGHT cells | shares compounds with Gli-Sufu block | Gli luciferase reporter | inhibition, % at 5 µM | hit rate 40% among 2,500;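 active = mean inhibition at 5 µM reaching about 45%, limit read from the data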;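 also: plate controls were DMSO-treated cells for no effect and wells lacking cells for full effect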
# SufuKO cytotox = cytotoxicity in Sufu-KO-LIGHT cells, confirmation, cytotoxicity control for Gli-SUFU antagonist project, cell-based, ATP luminescence, single concentration | shares compounds with Gli-Sufu block | cytotoxicity, % at 5 µM | hit rate 32% among 2,500;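 active = mean cytotoxicity at 5 µM above about 25%, limit read from the data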;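 also: cells exposed to compound overnight for roughly 16 to 18 hours; plate controls were DMSO wells with cells for no effect and medium without cells for full effect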
# Wnt3a counter = Wnt3a reporter signal inhibition, confirmation, counter-screen for Gli-SUFU antagonist project, Wnt-LIGHT cells, luminescence, single concentration; shares compounds with Gli-Sufu block; Wnt3a-driven luciferase reporter; inhibition, % at 6.25 µM; hit rate 20% among 2,500;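 active = mean inhibition above about 25%, limit read from the data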
# * hit, by the source's call; x = not tested or not shown. An excerpt weighted towards active compounds, which were near 2.3% of everything screened.
SMILES,MITF TRPM1 inh,Shn3 inh set2,Gli-Sufu block,LMP1 NFkB inh,Jurkat NFkB inh,697 NFkB inh,Gli-Sufu confirm,SufuKO cytotox,Wnt3a counter
Cc1ccc(S(=O)(=O)N2CCN(C(=O)c3ccc(S(=O)(=O)N4CCCC4)cc3)CC2)cc1,11.5,5.8,57.2*,0.4,3.9,-14.3,42.7,22.5,-13.4
CN1CCc2c(c3ccccc3n2Cc2ccccc2)C1,4.8,-19.9,-2.6,-1.3,-4.3,-21.7,x,x,x
COC(=O)c1[nH]c2cc(OC)ccc2c1NC(=O)CN1CCC(C(N)=O)(N2CCCCC2)CC1,-5.7,-58.9,74.9*,-3.9,-7.6,6.3,23.9,6.6,-1.3
CCCNC(=O)c1ccccc1NC(=O)c1ccc2c(=O)n3c(nc2c1)CCC3,-1.2,-14.5,95.7*,2.3,-5.8,-9.5,21.9,14.6,-0.7
CCOC(=O)c1[nH]ncc1[C@@H]1C[C@H]2CN(Cc3cccc(Cl)c3)C(=O)[C@]23CCCN13,0.6,-11.5,11.4,-9.0,-1.5,23.6,x,x,x
Cc1ccc(S(=O)(=O)N2C[C@@H]3CCCC[C@@H]3[C@@H](C)[C@H]2c2cn(Cc3ccccc3)c3ccccc23)cc1,49.3,81.0,87.5*,35.0,x,26.4,84.9*,31.6*,7.5
CCc1nn2c(N(C)CCO)cc(C)nc2c1-c1ccc(F)cc1,2.9,13.2,-14.5,2.1,-8.1,-5.5,x,x,x
COc1ccccc1CNC(=O)c1cnc2sccn2c1=O,-0.6,13.3,0.6,-7.3,-4.4,-1.4,x,x,x
O=C(Cc1ccsc1)N1CCN(S(=O)(=O)c2cccc(F)c2)CC1,6.7,4.0,0.8,0.4,12.1,7.7,x,x,x
O=S(=O)(NCCc1ccccc1)c1ccc(F)cc1,-9.1,-10.3,52.0,2.1,3.7,-1.0,36.0,24.9,-13.4
Cc1csc(N2CCCC2=O)n1,5.7,-18.7,5.1,-4.4,8.5,9.9,x,x,x
CCN(CC)CCN(C(=O)c1cc2ccccc2cc1OC)c1nc2ccc(F)cc2s1,-6.7,-17.3,51.0,-1.8,-22.3,1.2,28.1,-1.6,-34.6
NC(=O)c1sc2nc(-c3cccnc3)ccc2c1N,x,-3.1,-5.2,x,-5.1,1.9,x,x,x
Cc1sc(NC(=O)CSc2nnc(C(C)C)n2C)c(C#N)c1C,0.5,5.0,56.2*,-5.5,-6.1,2.0,25.5,0.5,-4.0
COc1ccc(CN2CCN(C(=O)CN3C(=O)C4C5C=CC(C5)C4C3=O)CC2)c(OC)c1OC (stereo not drawn),17.4,26.4,62.1*,13.8,6.5,-27.8,19.3,20.8,-2.6
C=CCn1c(SCC(=O)NC2CCCC2)nc2scc(-c3ccco3)c2c1=O,-5.6,4.6,3.4,-2.5,3.7,15.4,x,x,x
COc1cc(S(=O)(=O)NCc2ccncc2)ccc1Br,22.3,77.9,67.8*,26.2,27.9,-19.1,61.0*,16.5,30.4*
O=C(CN(Cc1ccccc1)C(=O)CCC(=O)Nc1nccs1)NCC1CCCO1 (stereo not drawn),-9.3,-0.1,50.3,-1.5,-16.9,21.9,14.0,7.1,8.1
CCOc1ccc(C(=O)N2CCN(CC(=O)N3CCCC3)CC2)cc1OCC,-2.5,-5.2,-7.3,-5.7,-7.6,19.7,x,x,x
O=C(CN1CCOc2ccccc21)N1CCN(c2cccc(Cl)c2)CC1,x,7.1,60.8*,-14.7,1.8,1.8,20.0,9.6,-17.2
CC(C)CC(=O)Nc1ccccc1N1CCN(c2ccccc2)CC1,3.5,3.9,8.8,12.8,13.6,-8.5,x,x,x
O=C([C@@H]1Cc2ccccc2CN1)N1CCN(Cc2ccccc2)CC1,-6.5,-50.1,7.9,-9.3,3.1,2.3,x,x,x
Cc1ccc2cc(CN(CC3CCCO3)C(=S)Nc3ccccc3)c(=O)[nH]c2c1C (stereo not drawn),20.0,38.9,65.0*,22.8,36.9,-129.2,81.5*,32.7*,21.7
O=C1NC(c2ccc3ccccc3c2)Nc2ccccc21 (stereo not drawn),x,-20.5,x,-14.0,x,x,x,x,x
CCc1ccccc1NC(=S)N=Nc1c(O)n(C)c2ccc(S(=O)(=O)N3CCOCC3)cc12,14.6,64.5,65.9*,35.5,17.7,2.8,47.7*,19.5,-25.4
SMILES,MITF TRPM1 inh,Shn3 inh set2,Gli-Sufu block,LMP1 NFkB inh,Jurkat NFkB inh,697 NFkB inh,Gli-Sufu confirm,SufuKO cytotox,Wnt3a counter
CC(C)[C@@H]1CC[C@@H](C)C[C@H]1OC(=O)C[n+]1cc(-c2ccc(Cl)cc2)n2c1CCCCC2,78.7*,79.2,66.0*,30.0,21.3,-13.8,77.2*,34.8*,-32.5
CCN(Cc1cnn(C)c1)C(=O)c1cc(COc2ccc(F)cc2F)on1,-34.4,-20.7,-9.0,-0.4,-6.3,8.1,x,x,x
Cc1ccc(-c2c[n+](Cc3cccc(Cl)c3)c3n2CCC3)cc1,67.4*,46.7,79.3*,6.0,21.3,-41.3,82.5*,35.8*,19.3
CCCc1nc(SCC(=O)Nc2nnc(CC)s2)c2c(=O)n(C)c(=O)n(C)c2n1,18.6,50.9,66.4*,19.6,16.2,-39.4,50.2*,23.0,5.7
O=C(N1CCOCC1)N1CCN(c2ccccc2)CC1,5.7,-9.5,6.9,8.2,5.0,14.6,x,x,x
Cc1ccc(S(=O)(=O)N(CC(=O)NCCSc2ccccn2)c2cc(C)cc(C)c2)cc1,-2.1,21.1,51.0,5.1,2.2,-8.7,24.8,6.2,-8.1
CCN(CC)C(=O)CN1C(=O)C2(OCC(C)(C)CO2)c2ccccc21,x,13.1,-1.7,0.9,-8.9,21.0,x,x,x
Cc1ccccc1NC(=S)N(CCc1c(C)[nH]c2ccc(F)cc12)Cc1ccncc1,-4.6,19.0,59.0*,-20.8,-3.5,2.8,17.6,25.7*,-28.2
CC(=NNc1nc2ccccc2s1)c1ccncn1,37.8,88.4*,52.3,68.1*,x,x,71.0*,41.9*,21.2
O=C(Nc1ccc(Cl)cc1)c1nc[nH]c1C(=O)Nc1ccccc1F,x,-7.4,x,13.0,x,x,x,x,x
